# Results taken from PubChem BioAssay (Tox21).
# Values without a mark were called inactive. The source made the active and inactive calls. Calls come from the whole dose curve; as a rule, active = well fitted curve in the direction sought with a large enough effect in the repeat runs; inconclusive = weak or mixed curves; inactive = flat fitted curve, though single readings scatter.
# Test: qHTS assay to test for compound auto fluorescence at 460 nm (blue) in HEK293 cell free culture (AID 720681)
# Details: cell-free medium, autofluorescence 405/460 nm (blue); series mostly up to 91.3 µM; fluorescence, % of fluorescent control: at the top concentration
# Source text: U.S. Tox21 Program National Center for Advancing Translational Sciences [NCATS] NIH Chemical Genomics Center [NCGC] U.S. Environmental Protection Agency [EPA] National Institutes of Environmental Health Sciences [NIEHS] National Toxicology Program [NTP] U.S. Food and Drug Administration [FDA] Tox21 Assay Overview: Compound auto fluorescence often interferes with screening of the compound library against various biological targets and signaling pathways. Some of these compounds may have fluorophoric properties. Such properties may interfere with the assay outputs resulting in false positives and/or negatives. To decrease such complications and ensure the compound activities are relevant in terms of biological response, the Tox21 10K compound library was screened for auto fluorescence. From the fluorophores used as reporter signals in our screening assays, the auto fluorescence equivalencies of compounds against three fluorophores have been evaluated: Triamterene, Fluorescein and Rose Bengal sodium for blue, green and red fluorescence, respectively. The fluorescence intensities were measured using Excitation/Emission wavelengths at 405/460nm, 485/535nm and 540/590nm for blue, green and red labels, respectively. This assay includes the blue fluorescence data.
# Tox21 Assay Protocol Summary: 5 uL of culture medium (DMEM containing 10% FBS) per well was dispensed into black wall/clear bottom 1536-well plates using a Multidrop Combi Dispenser (ThermoFisher Scientific, Waltham, MA). After 23 nL compound or DMSO vehicle was transferred into assay plate by a pintool work station (Kalypsys, San Diego, CA), fluorescence intensities in the assay plates were measured by an Envision (PerkinElmer, Shelton, CT) plate reader using three labels for measuring blue, green and red fluorescence at […] 460, 535 and 590nm respectively.
# % is set by controls: 0 for no effect and ±100 for the full control effect.
SMILES,"fluorescence, % of fluorescent control",Potency
O=c1[nH]c2ccccc2n1CCCN1CCN(C(c2ccccc2)c2ccccc2)CC1,-0.0474% [at 46 µM],–
Oc1ccccc1O,–,inactive
C#C[C@]1(OC(C)=O)CC[C@H]2[C@@H]3CCC4=C[C@@H](OC(C)=O)CC[C@@H]4[C@H]3CC[C@@]21C,–,inactive
CC(C)CCCCCOC(=O)CCS,0.0528%,–
CC[N+](CC)(CC)CCOc1ccc(/C=C/c2ccccc2)cc1,–,inactive
CC1=Nc2ccccc2C1(C)C,0.436%,–
CCCC[P+](C)(CCCC)CCCC,0.0074% [at 95.7 µM],–
CCOc1ccc2ccccc2c1C(=O)N[C@@H]1C(=O)N2[C@@H]1SC(C)(C)[C@@H]2C(=O)O,0.309% [at 18.6 µM],–
Cl[Si](Cl)(c1ccccc1)c1ccccc1,0.0104% [at 95.7 µM],–
C=CC(=O)Nc1cc2c(Nc3ccc(F)c(Cl)c3)ncnc2cc1OCCCN1CCOCC1,0.87% [at 46 µM],–
CCCC1CCC(=O)CC1,-0.0482%,–
CCN(CC)c1ccc2c(-c3ccc(S(=O)(=O)O)cc3S(=O)(=O)[O-])c3ccc(=[N+](CC)CC)cc-3oc2c1,-0.208% [at 95.7 µM],–
O=C(O)c1cc(=O)c2ccccc2o1,0.02% [at 46 µM],–
CCC(=O)OC(=O)CC,0.0041%,–
CC1(C)[C@@H](O)CC[C@]2(C)[C@H]3C(=O)C=C4[C@@H]5C[C@@](C)(C(=O)O)CC[C@]5(C)CC[C@@]4(C)[C@]3(C)CC[C@@H]12,–,inactive
C1CCC(SSC2CCCCC2)CC1,0.15%,–
CCCCCCC1CCCC(=O)O1 (stereo not given),0.0277%,–
O=C(O)c1cc(-c2ccc(F)cc2F)ccc1O,0.0528% [at 18.6 µM],–
c1ccsc1,-0.0842%,–
O=C1c2ccccc2C(=O)N1SC1CCCCC1,–,inactive

SMILES,"fluorescence, % of fluorescent control",Potency
Nc1nc(N)nc(-c2cc(Cl)ccc2Cl)n1,0.348% [at 46 µM],–
CC1(C)CCC[C@]2(C)[C@H]3CCO[C@]3(C)CC[C@@H]12,0.103%,–
CC(CCc1ccccc1)NCC(O)c1ccc(O)c(C(N)=O)c1 (stereo not given),–,inactive
O=C(/C=C/c1ccccc1)OC/C=C/c1ccccc1,-0.0184%,–
CC(C)(C)C1CCC(=O)CC1,0.0128%,–
CCCCC/C=C\C/C=C\CCCCCCCC(=O)O,–,inactive
C[C@H]1NCc2cc(-c3ccc4c(=O)c(C(=O)O)cn(C5CC5)c4c3OC(F)F)ccc21,0.387% [at 46 µM],–
Clc1nnc(Cl)c2ccccc12,0.0042%,–
Nc1nc2c(ncn2COCCO)c(=O)[nH]1,0.0219% [at 18.6 µM],–
CC/C=C\CCCCCO,-0.0427%,–
CCOC(=O)c1ccc(C2CCC(NC[C@H](O)COc3ccc(O)c(NS(C)(=O)=O)c3)CC2)cc1 (stereo not given in full),1.7%,–
O=C(O)c1cccc(C(F)(F)F)c1,-0.317%,–
CCc1cccc(CC)c1NC(=O)CN(CC(=O)O)CC(=O)O,0.0332% [at 18.6 µM],–
C=C(C)C(=O)OCCCCCCCCCC,-0.0256%,–
Nc1ccc(NCCO)c([N+](=O)[O-])c1,-0.165%,–
Cc1ccc(C(C)C)cc2c(C)ccc1-2,0.0307% [at 46 µM],–
c1ccc(SSc2ccccc2)cc1,0.006%,–
CC(C)(C)c1ccc(C(O)CCCN2CCC(C(O)(c3ccccc3)c3ccccc3)CC2)cc1 (stereo not given),–,inactive
Cc1c(C)c([N+](=O)[O-])c(C(C)(C)C)c([N+](=O)[O-])c1C,-0.0411%,–
C=CC(=O)OCCOC(=O)C=C,-0.0171%,–
